High-throughput results (PubChem BioAssay)
HP1b chromo inh = HTS for Inhibitors of HP1-beta Chromodomain Interactions with Methylated Histone Tails; Chromobox protein homolog 1 (Homo sapiens), P83916; AlphaScreen HP1-beta / biotin-H3K9me3 peptide binding; Potency, µM (doses to about 114 µM), for inactives: at the highest dose activity change, negative = inhibition, hits mostly inhibitors; 0.56% of 390,000 active; AID 540317, 2011; also: nearly all actives have a fitted effect of over 70% in size
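AlphaScreen: HP1-beta (50 nM) preformed 30 min with biotin-H3(1-18)K9me3 peptide (50 nM) in PBS pH 7.4, 0.01% Tween-20. Compound added for 30 min at RT, then streptavidin donor/nickel chelate acceptor beads (10 ug/mL) for 30 min.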
BAZ2B block = qHTS Assay for Inhibitors of BAZ2B | AID 504333, 2011 | Potency, µM (titrated, usually from 114 µM), for inactives: at the top dose activity change, negative = inhibition, most hits filed as inhibitors | Bromodomain adjacent to zinc finger domain protein 2B (Homo sapiens), Q9UIF8 | AlphaScreen BAZ2B-H3K14Ac peptide displacement | 4.4% of 360,000 active; also: % is scaled to controls: 0 for no effect and ±100 for the full control effect; nearly all actives have a fitted effect of over 60% in size
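AlphaScreen displacement of biotin-H3(5-23)K14Ac peptide (50 nM final) from BAZ2B (50 nM final) in PBS pH 7.4, 0.01% Tween-20; complex preformed 30 min RT, then compounds (top 110 uM) 30 min RT, beads 20 min dark.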
Sfp inh = qHTS Assay for Inhibitors of Bacillus subtilis Sfp phosphopantetheinyl transferase (PPTase); Potency, µM, for the others: largest response in the series, negative = inhibition, most hits filed as inhibitors; Biochemical Sfp PPTase activity, qHTS; AID 1490, 2009; 3.5% of 310,000 active;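 also: the enzyme is Sfp with the accession as filed and its product quenches rhodamine fluorescence; 0% = enzyme reaction without inhibitor and -100% = no enzyme wells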
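With Hepes-Na pH 7.6 buffer containing 10 mM MgCl2, Sfp (15 nM) modified BHQ-2-YbbR (12.5 uM) using rhodamine-CoA (5 uM). Two reads 30 minutes apart at 525/598 nm yielded each well's rate.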
G9a block = qHTS Assay for Inhibitors of Histone Lysine Methyltransferase G9a | Histone-lysine N-methyltransferase EHMT2 (Homo sapiens), Q96KQ7 | G9a H3K9 monomethylation, AlphaScreen, 2 h | Potency, µM (titrated, usually from 102 µM), for the others: at the top dose activity, negative = inhibition, most hits filed as inhibitors | 8.8% of 350,000 active; also: % is scaled to controls: 0 for no effect and ±100 for the full control effect; nearly all actives have a fitted effect of over 75% in size
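G9a (20 nM) preincubated 15 min RT with compounds, then 500 nM biotinylated H3K9 peptide and 20 uM SAM added; 2 h RT reaction. Monomethyl-H3K9 product detected by AlphaScreen with anti-H3K9me1 antibody, streptavidin donor and anti-rabbit IgG acceptor beads.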
ALOX12 inh = Primary qHTS assay for inhibitors of human arachidonate 12S-lipoxygenase (ALOX12): Round 2; purified 12hLO, xylenol orange hydroperoxide absorbance; Potency, µM (series often up to 108 µM), for the others: top-dose activity change, negative = inhibition, most hits filed as inhibitors; 1.1% of 580,000 active; also: % is scaled to controls: 0 for no effect and ±100 for the full control effect
Target sequence (P18054 whole entry, looked up): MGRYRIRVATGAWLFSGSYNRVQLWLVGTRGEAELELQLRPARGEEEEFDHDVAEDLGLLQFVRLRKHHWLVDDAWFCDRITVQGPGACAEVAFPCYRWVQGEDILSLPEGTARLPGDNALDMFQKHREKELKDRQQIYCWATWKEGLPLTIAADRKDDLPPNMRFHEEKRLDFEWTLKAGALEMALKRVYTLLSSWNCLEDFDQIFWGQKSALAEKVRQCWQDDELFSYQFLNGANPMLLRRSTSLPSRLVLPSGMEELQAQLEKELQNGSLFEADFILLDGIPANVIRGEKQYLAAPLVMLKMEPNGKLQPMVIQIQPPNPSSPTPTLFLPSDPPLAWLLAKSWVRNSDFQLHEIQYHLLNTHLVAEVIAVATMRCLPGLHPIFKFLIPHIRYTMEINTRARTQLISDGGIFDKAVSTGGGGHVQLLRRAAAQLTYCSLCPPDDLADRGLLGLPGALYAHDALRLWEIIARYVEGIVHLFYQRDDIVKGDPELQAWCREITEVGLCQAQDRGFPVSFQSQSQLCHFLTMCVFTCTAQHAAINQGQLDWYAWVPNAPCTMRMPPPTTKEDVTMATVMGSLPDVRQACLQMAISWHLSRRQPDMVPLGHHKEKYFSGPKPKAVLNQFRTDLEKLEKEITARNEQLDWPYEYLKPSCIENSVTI
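Purified human 12hLO (150 nM final) in 25 mM Hepes, 0.01% Triton X-100, pH 7.0 was preincubated 15 min at room temperature with compound. Then 40 uM arachidonic acid was added, 30 min. Hydroperoxide was read by Fe-XO absorbance ratio 573/405 nm.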
JMJD2A Tudor inh = qHTS Assay for Inhibitors of JMJD2A-Tudor Domain. Lysine-specific demethylase 4A (Homo sapiens), O75164. Potency, µM (top dose mostly 114 µM), for inactives: at the highest dose activity change, negative = inhibition, usual class: inhibitors. AlphaScreen JMJD2A-Tudor / H3K4me3 peptide binding. AID 504339, 2011. 4.4% of 390,000 active; also: % is scaled to controls: 0 for no effect and ±100 for the full control effect; nearly all actives have a fitted effect of over 50% in size
* hit, by the source's call; [ ] = remark or other dose. Rows were chosen to be rich in hits. Some 8.7% of all compounds tested hit in one or more screens of this group. Calls follow the shape of the dose curve; as a rule, active = well fitted curve in the direction sought with a large enough effect; inconclusive = small, poorly fitted or top-dose-only effect, or another doubt; inactive = no such curve, though single readings can be large; an effect the other way counts as inactive or inconclusive. Potency is read from the fitted curve at half-maximal effect.

COc1ccccc1-c1c(C)nn2c(C(F)(F)F)cc(-c3ccccc3)nc12 was read as HP1b chromo inh -7%, BAZ2B block inconclusive, G9a block 8.9µM*, ALOX12 inh 0% and JMJD2A Tudor inh -34%.
CC1=NN(c2ccccc2)C(=O)/C1=C\c1cn(CCC#N)nc1-c1ccc(Cl)cc1 was read as HP1b chromo inh inconclusive, BAZ2B block inconclusive, Sfp inh -6%, G9a block 4.5µM*, ALOX12 inh -7% and JMJD2A Tudor inh inconclusive.
Screening CCc1c(C)sc(NC(=O)c2cc(C3CC3)on2)c1C#N returned HP1b chromo inh -1%, BAZ2B block 10%, Sfp inh 0%, G9a block 45µM*, ALOX12 inh -17% and JMJD2A Tudor inh 0%.
O=C(CN1CCCC1)Nc1ccc(Br)cc1 was read as HP1b chromo inh inconclusive, BAZ2B block 50µM*, Sfp inh 50µM*, G9a block 4.5µM*, ALOX12 inh -35% and JMJD2A Tudor inh 13µM*.
For COc1cccc(/C=N/N2CCOCC2)c1O the results were HP1b chromo inh 27%, BAZ2B block -4%, Sfp inh 21%, G9a block -8%, ALOX12 inh -5% and JMJD2A Tudor inh -17%.
`CC(=O)NCCC1CCCCN1Cc1nc(C2(c3ccc(C)cc3)CCCC2)no1` (stereo unspecified) gave ALOX12 inh 4%.
COc1ccc(CN2CCC(CO)(CN3CCCC3)CC2)cc1OC was read as ALOX12 inh 69%.
O=C(N/N=C\c1c(O)ccc2ccccc12)c1ccc(O)cc1 was read as HP1b chromo inh 0%, BAZ2B block -5%, Sfp inh -7%, ALOX12 inh inconclusive and JMJD2A Tudor inh inconclusive.
For Cc1cc(C)nc(SCC(=O)Nc2ccc(S(=O)(=O)Nc3nccs3)cc2)n1 the results were HP1b chromo inh 11%, BAZ2B block 4%, Sfp inh 3%, G9a block inconclusive, ALOX12 inh 4% and JMJD2A Tudor inh -12%.
Screening OCCNCCSc1ccc(Cl)cc1 returned HP1b chromo inh -27%, BAZ2B block 56µM*, Sfp inh -8%, G9a block 50µM*, ALOX12 inh inconclusive and JMJD2A Tudor inh 22µM*.
O=[N+]([O-])c1ccc(NN=Cc2cccc(O)c2)nc1 was read as HP1b chromo inh -15%, ALOX12 inh -4% and JMJD2A Tudor inh -24%.
For NC(=O)C1CCN(Cc2cccc(OCc3ccccc3)c2)CC1 the results were HP1b chromo inh inconclusive, BAZ2B block inconclusive, Sfp inh 3%, ALOX12 inh inconclusive and JMJD2A Tudor inh 2.5µM*.
Screening Cn1c(=O)c2c(nc(CN3CCN(C(=O)c4ccco4)CC3)n2Cc2cccc(Cl)c2)n(C)c1=O returned HP1b chromo inh 35%, Sfp inh 13%, G9a block inconclusive, ALOX12 inh -5% and JMJD2A Tudor inh -9%.
Screening O=C1CC(N2CCN(c3ccc(O)cc3)CC2)C(=O)N1Cc1cccs1 (stereo unspecified) returned HP1b chromo inh inconclusive, BAZ2B block -9%, Sfp inh -85%, G9a block -3%[12.7 µM], ALOX12 inh inconclusive and JMJD2A Tudor inh 56µM*.
Screening CSc1ccc(Cl)c(C(=O)Oc2cccc(Cl)c2Cl)c1 returned ALOX12 inh -2%.
O=C1Cc2ccccc2C(=O)N1CCc1ccccc1 was read as HP1b chromo inh 35%, BAZ2B block 4%, Sfp inh -4%, G9a block 32µM*, ALOX12 inh 277% and JMJD2A Tudor inh -22%.
`CC1(C(=O)N2C[C@@H](Oc3ccccc3)C[C@H]2C(=O)N2CCOCC2)CCCCC1` gave ALOX12 inh 12%.
Screening Cc1cc(NC(=O)Cc2cccs2)no1 returned HP1b chromo inh inconclusive, BAZ2B block 45µM*, Sfp inh -19%, G9a block inconclusive, ALOX12 inh -71% and JMJD2A Tudor inh 18µM*.
`O=C(NCc1cccs1)c1cccc2c1CCN2C(=O)c1ccc(F)cc1` gave ALOX12 inh 34%.
O=C(Nc1ccccc1)N1CCN(c2cnccn2)CC1 was read as ALOX12 inh 12%.
Screening Cc1cccc(C)c1-n1c(C)cc(/C=C2\NC(=O)NC2=O)c1C returned HP1b chromo inh -21%, BAZ2B block 40µM*, Sfp inh 13%, G9a block inconclusive, ALOX12 inh inconclusive and JMJD2A Tudor inh 50µM*.
Screening CC(=O)Nc1sc(N/N=C/c2ccccc2)nc1-c1ccc(C)cc1 returned HP1b chromo inh inconclusive, BAZ2B block inconclusive, Sfp inh -4%, G9a block 16µM*, ALOX12 inh -17% and JMJD2A Tudor inh inconclusive.
Screening COc1cc(C(=O)N2CCCCCCC2)cc(OC)c1OC returned Sfp inh 10% and G9a block -3%[12.7 µM].
C#CCOCCOCCOCCNc1nc(N2CCN(C(=O)[C@H](CCCCN)n3cc([C@@H](N)CC(C)C)nn3)CC2)nc(N2CCN(C(=O)[C@H](CCCCN)n3cc([C@@H](N)CC(C)C)nn3)CC2)n1 was read as HP1b chromo inh 26%, BAZ2B block inconclusive, Sfp inh 6%, G9a block inconclusive and JMJD2A Tudor inh -35%.
`Cc1cc(NCCC(C)C)n2nc(C)c(-c3ccccc3)c2n1` gave HP1b chromo inh 169%, BAZ2B block 48%, Sfp inh 56µM*, G9a block 69%[59 µM], ALOX12 inh -22% and JMJD2A Tudor inh 57%.
Screening S=c1[nH]nc(-c2ccc(Cl)cc2)n1/N=C/c1ccco1 returned HP1b chromo inh -4%, BAZ2B block -26%, Sfp inh -9%, G9a block 0.89µM*, ALOX12 inh inconclusive and JMJD2A Tudor inh 40µM*.
